From PubChem BioAssay AID504329 (Southern Research Specialized Biocontainment Screening …, 2011)
Out of some 340,000 compounds screened, about 1,000 (0.29%) were called active. These entries were drawn from the full list. Entries with a potency or affinity are not part of this list. A number with no mark means an inactive call. No stated cut-off is given here; in the data, inconclusive means inhibition above about 27% without an active follow-up result; inactive means below that.

Assay: H1N1 influenza NS1A inhibitors, functional cell based assay (AID 504329)
Conditions: percent inhibition, at 12.5 µM, hits give high values
O=C(N/N=C/c1ccccc1O)NC12CC3CC(CC(C3)C1)C2 showed an inhibition of -3.3%.
Compound O=C(NN=Cc1ccccc1O)C1CC1 has an inhibition of -17.2%.
For O=c1[nH]c2cc(Cl)c(Cl)cc2o1, the inhibition was -8.2%.
For O=C(COC(=O)C1(c2ccccc2)CC1)NNC(=O)c1ccccc1F, the inhibition was -15.8%.
Cc1c(N=Nc2c(O)n(C)c(=O)n(C)c2=O)c(=O)n(-c2ccccc2)n1C gave an inhibition of 3.65%.
Compound Cc1c(N=Nc2ccc(O)cc2)c(=O)n(-c2ccccc2)n1C has an inhibition of -3.89%.
CC1(C)CC(=O)C(N=Nc2ccc(-c3ccccc3)cc2)=C(O)C1 showed an inhibition of 10.2%.
CC1(C)CC(=O)C(N=Nc2c(Cl)cc(Cl)cc2Cl)=C(O)C1 gave an inhibition of 9.91%.
Work on Cc1cc(NC(=O)CC(C)C)c(=O)n(Cc2c(F)cccc2Cl)c1 yielded an inhibition of -1.36%.
Work on Cc1ccc(S(=O)(=O)N2CCN(C(=O)CC3CCCC3)CC2)cc1 yielded an inhibition of 2.13%.
Compound Cc1cc(C)c2nc(SCC(=O)NNC(=O)c3ccco3)c(C)cc2c1 has an inhibition of -0.91%.
Cc1ccc(S(=O)(=O)N2CCCCC2)cc1C(=O)N1CCCCCC1 gave an inhibition of -15.6%.
CCOC(=O)C1CCN(C2CCN(C(=O)c3oc4c(F)cccc4c3C)CC2)CC1 gave an inhibition of -2%.
For Cc1ccc(S(=O)(=O)N(CCC(=O)NCc2ccccc2F)c2ccccc2)cc1, the inhibition was -14.3%.
For CC(=O)c1ccc(NC(=O)Nc2ccc(Br)cc2C)cc1, the inhibition was 1.12%.
C=C(C)COc1ccc(-c2[nH]ncc2Oc2ccccc2OC)c(O)c1 gave an inhibition of -3.04%.
With O=[N+]([O-])c1ccccc1/C=N\N1CCN(c2ccccc2)CC1 the inhibition was 17%.
Work on O=[N+]([O-])c1ccccc1/C=C/C=N/N1CCCCC1 yielded an inhibition of 4.44%.
In the case of CCNc1c(C(=O)O)ccc2c1C(=O)c1ccccc1C2=O, the inhibition is reported as 10.3%.
In the case of CC1CC(C)CN(C(=O)c2cccc3c2-c2ccccc2C3=O)C1 (configuration not stated), the inhibition is reported as -15%.
CC1CCCN(C(=O)CN2C(=O)c3ccccc3C2=O)C1 (configuration not stated) showed an inhibition of -0.8%.
O=C1c2ccccc2-c2c1cccc2C(=O)N1CCCCCC1 showed an inhibition of -0.29%.
With O=C1c2ccccc2C(=O)c2c1ccc(C(=O)N1CCCCC1)c2NCCO the inhibition was 21.2%.
Work on O=C(O)c1ccc2c(c1Nc1ccccc1)C(=O)c1ccccc1C2=O yielded an inhibition of 16.9%.
With O=C1c2ccccc2-c2c1cccc2C(=O)N1CCCCC1 the inhibition was -10.6%.
CCN(CCN(C)C)C(=O)c1ccc2c(c1NCCO)C(=O)c1ccccc1C2=O showed an inhibition of 12.9%.
Compound CCOC(=O)c1sc(C)c2c(=O)n(CCCN3CCOCC3)cnc12 has an inhibition of -0.01%.
Cc1cc(C(=O)NCc2cccnc2)n(-c2ccccc2)n1 gave an inhibition of 24.2%.
With CC(C)(C)OC(=O)N[C@H](C(=O)OC(C)(C)C)c1ccc(C(F)(F)F)cc1 the inhibition was 8.11%.
COC(=O)CNC(=O)Cn1c(=O)n(Cc2ccc(F)cc2)c(=O)c2sccc21 showed an inhibition of 0.76%.
COc1ccc(CCC(=O)NCCS(=O)(=O)N2CCN(c3ccc(OC)cc3)CC2)cc1 showed an inhibition of 1.44%.
Compound COC(=O)c1sc2ncccc2c1OCc1cccc(Cl)c1 has an inhibition of 1.6%.
In the case of Cc1cc(C)cc(OCC(=O)Nc2nonc2NC(=O)COc2cc(C)cc(C)c2)c1, the inhibition is reported as -4.28%.
Nn1c(SC/C=C/c2ccccc2)nnc1-c1cccnc1 gave an inhibition of -6.35%.
In the case of Nn1c(SC/C=C/c2ccccc2)nnc1-c1ccncc1, the inhibition is reported as -1.07%.
CN(c1ncc(C(F)(F)F)cc1Cl)N1C(=O)c2cccc(N)c2C1=O gave an inhibition of -4.28%.
Compound COc1ccccc1N1CCN(C(=O)c2sc3ncn(CC(=O)N4CCC(C)CC4)c(=O)c3c2C)CC1 has an inhibition of 6.39%.
CN(Cc1nc(CC2CC2)no1)CC12CC3CC(CC(C3)C1)C2 gave an inhibition of -6.9%.
With O=C(c1ccc(O)cc1)c1ccc(Cl)cc1 the inhibition was -10.1%.
Work on O=C(c1ccc(O)cc1)c1ccc(C(=O)c2ccc(O)cc2)cc1 yielded an inhibition of -19.1%.
CCOCCCNC(=O)C1c2ccccc2C(=O)N2CCc3ccccc3C12 (configuration not stated) gave an inhibition of 24.7%.
Work on CC(=O)Nc1ccc(Nc2ccccc2)cc1 yielded an inhibition of -4.36%.
Compound Nc1ccccc1Nc1ccccc1 has an inhibition of 18.3%.
Cc1ccc(Nc2cccccc2=O)cc1 showed an inhibition of -5.45%.
For Cc1ccc(Nc2ccccc2)cc1, the inhibition was 9.38%.
With COc1ccc(Nc2cccccc2=O)cc1 the inhibition was -2.41%.
COc1ccc(Nc2cccc3ccccc23)cc1 showed an inhibition of -1.24%.
For CC(C)Nc1ccccc1, the inhibition was -4.73%.
COc1ccccc1Nc1ccc(N)cc1 gave an inhibition of 10.9%.
Compound CC(CN1CCN(C)CC1)OC(=O)c1cccc(F)c1 (configuration not stated) has an inhibition of -2.72%.
With COc1cc(OC)c(CN2CCC(Cc3ccccc3)CC2)cc1Br the inhibition was -20.9%.
COc1ccc(NC(=O)CSc2nc3[nH]ncc3c(=O)[nH]2)cc1OC gave an inhibition of -0.08%.
With COc1cccc(CNc2nc3nc(C)c(Cl)c(C)n3n2)c1 the inhibition was 0.89%.
For CCc1nnc(NC(=O)COC(=O)c2cc(OC)cc(OC)c2)s1, the inhibition was 1.22%.
Compound CCc1ccc(NC(=O)C2CCN(c3ncnc4c3nc3n4CCCCC3)CC2)cc1 has an inhibition of -5.69%.
CCOc1ccc2oc(C(=O)N(Cc3nnc(-c4ccccc4Cl)o3)C3CC3)c(C)c2c1 showed an inhibition of -5.39%.
Work on CC(C)c1ccc(CNC(=O)CSCC(=O)Nc2ccc3ccccc3c2)cc1 yielded an inhibition of 1.48%.
Compound CCc1nn(CC(=O)NC2CCN(Cc3ccccc3)CC2)c(=O)c2cc3cc(F)ccc3n12 has an inhibition of 0.23%.
For Cc1cc(C)c(NC(=O)CS(=O)CC(=O)Nc2ccc(-n3cnnn3)c(C)c2)c(C)c1 (configuration not stated), the inhibition was -3.45%.
C/C(=C/c1ccccc1)C(=O)N1CCN(c2ccc(F)cc2)CC1 gave an inhibition of -28.5%.
c1ccc(Nc2ccc(Nc3ccccc3)cc2)cc1 showed an inhibition of 26.8%.
In the case of c1ccc(Nc2ccccc2)cc1, the inhibition is reported as -1.53%.
In the case of CC(C)c1nc(SCC(=O)N2CCCCCC2)c2c(=O)n(C)c(=O)n(C)c2n1, the inhibition is reported as -2.22%.
Work on COc1ccc(CNCCC(c2ccc(OC(C)C)cc2)C(C)C)cc1OC (configuration not stated) yielded an inhibition of 5.92%.
COc1ccccc1C(CCNCc1ccccc1)c1ccc(OC(C)C)cc1 (configuration not stated) showed an inhibition of 11.1%.
Compound COc1ccc(CNCCC(c2ccc(OC(C)C)cc2)c2ccccc2OC)cc1 (configuration not stated) has an inhibition of 13.4%.
Compound COc1ccc(C(CCNCc2ccc(OC(C)C)cc2)c2ccccc2OC)cc1 (configuration not stated) has an inhibition of 3.25%.
COc1ccc(CNCCC(c2ccc(OC)cc2)c2ccccc2OC)cc1 (configuration not stated) gave an inhibition of -0.73%.
For COc1ccc(C(CCNCc2ccc(N(C)C)cc2)c2ccccc2)cc1 (configuration not stated), the inhibition was 25.2%.
Compound O=C(CCc1c[nH]c2ccccc12)NCc1cccc(Cl)c1 has an inhibition of 15.9%.
For Cc1cc(=O)oc2cc(OCC(=O)Nc3c(C)n(C)n(-c4ccccc4)c3=O)c(Cl)cc12, the inhibition was -7.09%.
Cc1cc(=O)oc2cc(OCC(=O)N(C)C3CCS(=O)(=O)C3)c(Cl)cc12 (configuration not stated) showed an inhibition of -3.85%.
With CN(C)/C=C1/C(=O)NC(=O)N(CCNc2ncc(C(F)(F)F)cc2Cl)C1=O the inhibition was -1.37%.
Compound CN(C)C(=O)CCc1ccc2c3c([nH]c2c1)[C@]1(C)[C@@H](C(=O)N2CCCCC2)C[C@H](CC(=O)NCCN2CCOCC2)C(=O)N1CC3 has an inhibition of 8.89%.
S=C(NCc1cccs1)NCC1CCCO1 (configuration not stated) gave an inhibition of -5.35%.
With Cc1ccc(S(=O)(=O)N(C)CCCC(=O)Nc2ccc(C)cc2C)cc1 the inhibition was -2.08%.
For Cc1ccc(S(=O)(=O)N(C)CCCC(=O)Nc2cccc3ccccc23)cc1, the inhibition was 2.47%.
With Cc1ccc(N=Nc2ccc(O)c3ncccc23)cc1 the inhibition was -1.47%.
Compound Cc1ccc(N=Nc2ccc(O)c3ncccc23)cc1C has an inhibition of -4.94%.
For Cc1ccccc1N=Nc1ccc(O)c2ncccc12, the inhibition was 11.8%.
Compound Oc1ccc(N=Nc2ccccc2C(F)(F)F)c2cccnc12 has an inhibition of 18.7%.
CCOc1ccc(NC(=O)CN(C)C(=O)CSCc2c(C)noc2C)cc1OCC showed an inhibition of -3.36%.
For COc1ccc(CC(=O)NNC2=Nc3cccc4cccc2c34)cc1OC, the inhibition was -25.3%.
Work on O=C1c2ccccc2C(=O)N1CCc1nc2ccccc2c(=O)n1Cc1ccco1 yielded an inhibition of -1.09%.
O=C(Cc1ccc(N(CCCl)CCCl)cc1)NC(Cc1ccc(Cl)cc1)C(=O)O (configuration not stated) gave an inhibition of -4.27%.
With CC(C(=O)NCC1(c2ccccc2)CCOCC1)N1CCOCC1 (configuration not stated) the inhibition was -3.8%.
In the case of CCCCCCN1C=C/C(=C\C=C(C#N)C#N)c2ccccc21, the inhibition is reported as 18.4%.
Work on C=CCN1C=CC(=CC=C(C#N)C#N)C=C1 yielded an inhibition of 4.22%.
In the case of CCN(CC)C(=O)c1nn(Cc2ccccc2)c(=O)c2ccccc12, the inhibition is reported as -5.91%.
For Cc1ccc(-n2c(C)cc(C(=S)N3CCOCC3)c2C)cc1C, the inhibition was 12.2%.
With Cc1cc(C(=S)N2CCOCC2)c(C)n1-c1ccc(F)cc1 the inhibition was 1.72%.
In the case of O=C(NC1(c2ccccc2)CC1)C1CCC(=O)N(Cc2ccc(Cl)cc2)C1 (configuration not stated), the inhibition is reported as 8.58%.
Compound O=[N+]([O-])c1ccc(N/N=C2\CC3CC=CC23)cc1 (configuration not stated) has an inhibition of -1.23%.
Compound O=[N+]([O-])c1ccccc1N/N=C1\CC2CC=CC12 (configuration not stated) has an inhibition of 21.6%.
Work on CC1C/C(=N\Nc2ccc(S(N)(=O)=O)cc2[N+](=O)[O-])CC(C)(C)C1 (configuration not stated) yielded an inhibition of 8.9%.
CC1CCC/C(=N/Nc2ccc([N+](=O)[O-])cc2[N+](=O)[O-])C1 (configuration not stated) showed an inhibition of 10.6%.
For O=C(CN1CCN(S(=O)(=O)c2ccc(Br)cc2)CC1)N/N=C/c1cc([N+](=O)[O-])ccc1Cl, the inhibition was -0.7%.
